# Screening results as filed in PubChem.
# MITF TRPM1 HTS: activators of MITF-driven TRPM1 promoter reporter, primary screen, cell-based, SK-MEL-5, luciferase, single point. SK-MEL-5 TRPM1-promoter luciferase, 24 h; % of positive control, neutral wells = 0. activation, % at 12.5 µM. actives 0.75% (n = 300,000). AID 588334, 2011;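 active means mean activation of at least 80% with every replicate also reaching 80%; inconclusive means mean reaches 80% but some replicate falls short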;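 further: 0% = neutral control wells and 100% = parthenolide positive control wells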
# esBAF inh: Bmi1 luciferase reporter increase in mESCs, primary screen, esBAF inhibitor project, mouse ES cells, Bmi1 luciferase knock-in, single point; 24 h; 100% = twice the neutral-well signal; actives 2% (n = 350,000); reporter increase, % at 12.5 µM; AID 602393, 2012; in the data active means activation above about 40%; inconclusive means no clear call, values can overlap the other calls;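 further: 0% = median of the plate's neutral control wells and 100% = double that signal; a rise in the Bmi1 reporter signal indicates esBAF inhibition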
# Statin myotox sup: suppressors of statin myotoxicity in C2C12 myotubes, primary screen, cell-based, single point, plate reader; actives 0.78% (n = 330,000); rescue of ATP level, % at 7.49 µM; C2C12 myotubes + simvastatin, ATP luminescence, 48 h; scaled: DMSO 0, geranylgeraniol control 100;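 active means mean ATP rescue above about 67%, or every replicate alone reaching that limit, limit read from the data, passing the limit was not always enough; inconclusive means no clear call, values can overlap the other calls; inactive means mean under the limit and some replicate under it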;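 further: myotubes were challenged with 10 µM simvastatin during compound exposure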
# Wnt act: Wnt/beta-catenin pathway activators, primary screen, cell-based, plate reader, single point; Wnt/beta-catenin reporter cell assay, activator; actives 1.2% (n = 300,000); activation, % at 9.35 µM; in the data active means activation above about 30%, passing the limit was not always enough; inconclusive means no clear call, values can overlap the other calls;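 further: 0% = neutral control wells and 100% = positive control wells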
# Rtt109 HAT inh: inhibitors of C. albicans Rtt109/Vps75 HAT, primary screen, biochemical, ThioGlo CoA-SH fluorescence, plate reader; Histone acetyltransferase RTT109 (Candida albicans (strain SC5314 / ATCC MYA-2876)), …; purified Rtt109/Vps75, 4 h; inhibition, % at 34.9 µM; actives 0.16% (n = 330,000); AID 540336, 2011;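 active means inhibition of at least 50% in every replicate; inconclusive means best replicate reaches 50% inhibition but some replicates fall short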
# Target sequence (Q5AAJ8 whole entry, looked up): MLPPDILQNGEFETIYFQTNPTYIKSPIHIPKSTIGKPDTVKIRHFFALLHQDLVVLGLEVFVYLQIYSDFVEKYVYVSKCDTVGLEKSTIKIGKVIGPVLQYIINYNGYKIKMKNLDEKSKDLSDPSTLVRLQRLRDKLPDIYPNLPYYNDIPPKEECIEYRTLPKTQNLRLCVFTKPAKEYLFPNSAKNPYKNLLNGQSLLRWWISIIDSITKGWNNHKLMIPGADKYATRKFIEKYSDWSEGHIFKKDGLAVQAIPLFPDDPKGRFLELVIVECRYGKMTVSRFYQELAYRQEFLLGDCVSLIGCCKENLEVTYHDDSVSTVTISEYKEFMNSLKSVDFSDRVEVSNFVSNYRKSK
# The depositor's hits bear a star; u = inconclusive; x = no result given; + = active, no number. Compounds with a hit are over-represented: about 3.1% of the library has one in this group of screens.
SMILES,MITF TRPM1 HTS,esBAF inh,Statin myotox sup,Wnt act,Rtt109 HAT inh
COc1ccc(C(=O)CN2C(=O)COc3ccccc32)cc1,7.0,x,x,-1.7,-0.8
C[C@H](CO)N1C[C@H](C)[C@H](CN(C)C(=O)Nc2cccc3ccccc23)Oc2ccc(NC(=O)C3CC3)cc2CC1=O,x,-2.5,20.7,x,x
Cc1cc(=O)[nH]c(SCC(=O)NC2CCCCCCC2)n1,-1.9,7.4,6.1,-0.5,-3.6
Cc1ccc(S(=O)(=O)CCC(=O)c2cccc([N+](=O)[O-])c2)cc1,-15.9,-6.4,7.0,-2.2,+
Cc1ccc(-n2nc3ccc(N)cc3n2)cc1C,-20.1,-19.4,1.1,31.0*,22.3
CC=Cc1ccc2n(c1=O)C[C@@H]1[C@@H](CO)[C@H](C(=O)N(C)C)N(C(=O)CC3CC3)[C@H]21 (mixture of isomers),x,2.5,5.3,x,x
C(=C\c1nnc(-c2cccs2)o1)/c1ccccc1,122.7*,7.2,2.2,-1.9,41.4
O=C(CSc1nnnn1-c1ccccc1)NC(=O)NCc1ccco1,x,6.1,95.0*,-2.9,7.0
Fc1ccc(CNCc2ccccc2Cl)cc1,17.3,x,x,34.0*,1.4
NNc1nc(-c2ccccc2Cl)nc2ccccc12,-8.1,7.6,3.7,4.1,-2.9
O=C(CCCOc1ccccc1)N1CCN(c2ccccc2)CC1,56.8,27.5,30.1,x,5.2
CCOc1ccc2nc(SCC(=O)N3CCCCCC3)c(C#N)cc2c1,x,1.6,29.1,x,-8.7
COC(=O)C1CCCN1C(=O)C1CCCN1C(=O)CNC(=O)OCc1ccccc1 (configuration not stated),-10.8,-0.3,81.9*,-1.0,-4.9
CC(C)Oc1ccc(C2CC(=O)NC3=C2C(=O)CCC3)cc1 (configuration not stated),-7.0,x,x,x,1.1
COc1ccc(S(=O)(=O)Nc2ccccc2C(=O)NC(C)(C)C)cc1OC,-5.3,-2.6,123.3*,x,-2.6
CN1C(=O)c2cc(NS(=O)(=O)c3ccc(F)cc3)ccc2OC[C@@H]2O[C@@H](CC(=O)O)CC[C@@H]21,x,-3.7,-3.6,x,x
COc1ccc(C(=O)c2sc(Nc3ccccc3)nc2N)cc1OC,38.9,-30.9,-4.4,6.4,-10.6
Nn1c(SCC(=O)Nc2ccc(S(=O)(=O)N3CCCC3)cc2)nnc1C(F)(F)F,-11.1,-0.2,107.0*,x,3.4
O=C(N/N=C/C(Cl)=C/c1ccccc1)c1ccccc1F,67.4,47.8*,-28.9,24.8,0.0
Cc1cc(C)c2c(N)c(C(=O)Nc3ccc(C)c(C)c3)sc2n1,126.4*,-22.3,-11.9,20.6,1.9
Cc1ccc(S(=O)(=O)N(C)C[C@@H]2Oc3ccc(NC(=O)Nc4c(C)noc4C)cc3CC(=O)N([C@@H](C)CO)C[C@H]2C)cc1,x,0.5,5.8,x,x
C[C@H]1CN([C@@H](C)CO)C(=O)Cc2cc(NS(=O)(=O)c3cn(C)cn3)ccc2O[C@H]1CN(C)CC1CCCCC1,x,1.8,-12.7,x,x
Cc1nn(-c2ccccc2)c(N)c1N=Nc1cccnc1,96.8*,x,x,11.4,3.0
O=C(OCc1nc2ccccc2s1)c1ccc(Br)s1,-0.2,9.9,-2.4,18.8,-23.4
Cc1ccc(C)c(NC(=S)c2ccc3ccccc3n2)c1,43.7,75.6*,-12.1,21.8,8.5
SMILES,MITF TRPM1 HTS,esBAF inh,Statin myotox sup,Wnt act,Rtt109 HAT inh
CCCNC(=O)C[C@@H]1CC[C@@H]2[C@H](COC[C@@H](O)CN2C(=O)Nc2ccc3c(c2)OCO3)O1,x,8.3,-16.2,x,x
Cc1ccc(OCCCC(=O)N(C)CC(=O)Nc2c(C)cccc2C)cc1,x,0.4,1.8,-1.2,x
CC1=CC(C)(C)N=C(Nc2nc(C)c3cc(C)cc(C)c3n2)N1,10.3,-18.6,-13.1,-3.5,26.9
O=C(Nc1nc2c(s1)CCCC2)c1ccc(N2C(=O)CCC2=O)cc1,36.6,43.6*,-5.2,-1.5,-1.5
Cc1nc(N2CCCC2)c2nnn(Cc3ccccc3Cl)c2n1,-18.2,-15.5,75.6*,x,-5.8
CO[C@H]1CN(C)C(=O)c2ccc(NC(=O)C3CCOCC3)cc2OC[C@H](C)N(Cc2nccs2)C[C@H]1C,x,3.8,4.8,x,x
COc1ncnc2c1oc1ccccc12,22.7,60.0*,11.3,16.2,1.4
O=C(/C=C/c1cccc(F)c1)Nc1nccs1,58.5,85.7*,-10.8,21.1,-11.3
CC(C)Cn1cnc2c(SCc3ccccc3)nc(N)nc21,31.7,75.7*,-1.2,6.2,-0.7
O=C(Nc1ccccc1)ON=C1CCCC1,19.7,x,x,-0.9,-3.4
O=C(O)C[C@H]1C=C[C@H](NC(=O)c2ccccc2F)[C@H](CO)O1,x,-2.7,-4.8,x,x
O=C(Nc1ccccc1C(=O)NCCCn1ccnc1)c1ccccc1,4.7,1.5,122.0*,-2.5,5.5
O=S(=O)(Cc1ccccc1)NCC[C@@H]1CC[C@H](NS(=O)(=O)c2ccccc2)[C@@H](CO)O1,x,1.0,-1.1,x,x
C/C=C/c1ccc([C@@H]2[C@@H](CO)N(C(=O)C3CC3)[C@H]2CN(C)C(=O)CC)cc1,x,-1.6,-6.1,x,x
O=C(Nc1ccccn1)c1ccc(COc2ccccc2Cl)o1,x,64.4*,15.5,5.1,-1.0
O=C(C[C@H]1C=C[C@H](NC(=O)Nc2cc(F)ccc2F)[C@@H](CO)O1)NCCCN1CCOCC1,x,-6.6,-8.2,x,x
O=[N+]([O-])c1ccc(-c2cn(-c3ccc(Cl)cc3)cn2)cc1,x,x,x,5.0,x
COc1ccc(-c2nc3n(c(=O)c2C#N)CCCS3)cc1,0.8,-2.6,-5.3,x,3.0
O=C1CCC([N+](=O)[O-])C(c2cc(Br)ccc2F)N1 (configuration not stated),-1.9,2.3,1.1,0.2,2.3
COC(=O)CCC(=O)COc1ccc(OC)cc1C#N,114.3*,-9.2,3.5,x,-1.6
Cn1c(/C=C/c2ccccc2)nc2ccccc2c1=O,25.7,34.0,-4.3,17.5,-6.1
Cc1ccc(/C(N)=N/OC(=O)/C=C/c2ccccc2)cc1,19.8,50.2*,4.7,-0.9,-8.8
Cc1noc(C)c1C(=O)Nc1nc(-c2cccs2)cs1,41.9,u,-10.8,30.2*,13.7
Cc1ccc(-n2[nH]c(C)c(/C=N/c3ccccn3)c2=O)cc1,3.8,31.1,-44.5,x,1.9
Cn1cc(S(=O)(=O)CC(=O)Nc2ccc3c(c2)OCO3)c2ccccc21,-11.3,-0.3,24.4,x,-8.3
COc1ccc2cc(C(=O)N3CCc4ccccc43)[nH]c2c1,39.4,30.8,5.5,46.1*,1.2
